The text below walks through data of ChEMBL document CHEMBL4808148, “HDAC6 screening dataset using tau-based substrate in an enzymatic assay yields selective inhibitors and activators” (2021).

As a reminder, the inhibition is the change of the read-out against control, counted positive when it falls.

Structures are written as SMILES. The whole screen tested about 5,600 compounds, of which about 150 (2.7%) showed an effect of 50% or more. Shown is part of a subset that was picked to be rich in strong results.

The target of this assay is T1, Protein deacetylase HDAC6 (Homo sapiens) (UniProt Q9UBN7).
T1 sequence (whole entry): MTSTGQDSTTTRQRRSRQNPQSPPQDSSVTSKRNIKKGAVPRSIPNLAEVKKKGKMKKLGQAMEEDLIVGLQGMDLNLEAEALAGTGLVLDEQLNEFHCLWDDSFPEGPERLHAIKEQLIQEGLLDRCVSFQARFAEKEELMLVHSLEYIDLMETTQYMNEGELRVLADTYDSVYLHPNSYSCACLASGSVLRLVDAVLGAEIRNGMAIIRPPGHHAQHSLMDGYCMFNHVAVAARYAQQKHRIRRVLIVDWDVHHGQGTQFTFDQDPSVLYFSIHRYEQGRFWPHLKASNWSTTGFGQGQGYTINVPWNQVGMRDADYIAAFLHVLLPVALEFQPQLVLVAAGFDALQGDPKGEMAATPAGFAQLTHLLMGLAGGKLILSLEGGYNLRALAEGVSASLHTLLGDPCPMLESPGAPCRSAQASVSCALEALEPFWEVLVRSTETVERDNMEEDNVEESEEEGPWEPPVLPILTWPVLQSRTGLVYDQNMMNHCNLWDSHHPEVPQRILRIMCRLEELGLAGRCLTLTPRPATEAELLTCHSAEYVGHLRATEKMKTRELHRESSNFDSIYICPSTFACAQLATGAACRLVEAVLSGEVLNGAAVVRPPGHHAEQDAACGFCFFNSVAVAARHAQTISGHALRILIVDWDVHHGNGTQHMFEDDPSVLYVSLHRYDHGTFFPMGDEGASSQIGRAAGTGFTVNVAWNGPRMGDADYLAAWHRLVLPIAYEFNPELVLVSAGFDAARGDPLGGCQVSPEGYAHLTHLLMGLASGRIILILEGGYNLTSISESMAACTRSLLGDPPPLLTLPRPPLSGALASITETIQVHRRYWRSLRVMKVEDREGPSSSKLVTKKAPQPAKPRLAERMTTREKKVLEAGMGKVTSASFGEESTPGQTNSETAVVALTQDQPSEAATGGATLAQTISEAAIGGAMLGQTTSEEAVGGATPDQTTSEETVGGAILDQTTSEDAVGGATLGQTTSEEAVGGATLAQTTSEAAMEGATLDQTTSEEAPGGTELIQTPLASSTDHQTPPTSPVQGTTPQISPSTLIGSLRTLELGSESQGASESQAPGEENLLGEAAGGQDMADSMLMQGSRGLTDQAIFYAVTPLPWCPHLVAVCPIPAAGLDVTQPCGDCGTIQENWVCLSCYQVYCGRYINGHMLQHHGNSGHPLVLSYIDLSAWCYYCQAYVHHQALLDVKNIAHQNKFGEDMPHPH
The conditions noted are these: at 10 µM.
Take `O=C(Nc1c(-c2cccs2)nc2ccccn12)c1ccc(Cl)cc1`: the inhibition is -6.19%.
`CC(C)c1ccc2oc3nc(N)c(C(=O)O)cc3c(=O)c2c1`: the inhibition amounted to 99.5%.
Regarding `C[C@@]1(F)[C@H](O)[C@@H](CO)O[C@H]1n1ccc(N)nc1=O`, the inhibition was -2.29%.
For the compound `OC[C@H]1O[C@@H](c2ccc(F)c(Cc3cc4ccccc4s3)c2)[C@H](O)[C@@H](O)[C@@H]1O`, the inhibition is -2.47%.
The figure for `COc1ccc(-c2cc(=O)c3c(O)cc(O)cc3o2)cc1O` is 52.3%; for `CSC1SC[C@H]2C(=O)N(C)[C@@H](C(C)C)C(=O)OC[C@@H](NC(=O)c3cnc4ccccc4n3)C(=O)N[C@@H](C)C(=O)N(C)[C@@H]1C(=O)N(C)[C@@H](C(C)C)C(=O)OC[C@@H](NC(=O)c1cnc3ccccc3n1)C(=O)N[C@@H](C)C(=O)N2C` (stereo not given in full) it is -2.22%; for `CO[C@H]1CC[C@@H](C(=O)c2ccc3nc4c(cc3c2)CCCO4)CC1` it is 1.73%.
As to `CN1CC(=O)N=C1NC(=O)Nc1cccc(Cl)c1`, the inhibition stood at 90.4%.
Under `COC(=O)C1=C(C)NC(C)=C(C(=O)OC/C=C/c2ccccc2)C1c1cccc([N+](=O)[O-])c1` (stereo not given) stands -8.71%.
Regarding `Clc1ccc2c(N3CCN(CCCN4CCN(c5ccnc6cc(Cl)ccc56)CC4)CC3)ccnc2c1`, the inhibition is -8.35%.
The figure for `Cn1c(NCCN(CCO)CCCc2ccc([N+](=O)[O-])cc2)cc(=O)n(C)c1=O` is -7.89%; for `O=C1NC(=O)/C(=C/c2ccc(-c3ccc(F)cc3O)o2)S1` it is 87%; for `N[C@@H](C(=O)O)c1ccc(O)c(C(=O)O)c1` it is -2.24%.
Regarding `Cc1[nH]nc(C(F)(F)F)c1Cc1sc2c(c1C(=O)N1C[C@](C)(O)CO1)c(=O)n(C)c(=O)n2C(C)C`, the inhibition turned out to be 7.6%.
Turning to `Cn1cc(-c2ccc(S(=O)(=O)n3ccc(/C=C/C(=O)Nc4ccccc4N)c3)cc2)cn1`, the inhibition was 9.5%.
The figure for `CCCCOc1ccc(C(=O)CCN2CCCCC2)cc1` is -4.56%.
Consider `COc1ccc(-c2cc(=O)c3c(O)c(OC)c(O)cc3o2)cc1OC`, for which the inhibition is 58.5%.
Under `COc1ccc(C2CC(c3ccccc3)=NN2c2ccc(S(N)(=O)=O)cc2)cc1` (stereo not given) stands -2.13%; under `CN(CCc1ccc(Cl)c(Cl)c1)CCN1CCCC1`, 3.41%.
The figure for `CO[C@H]1/C=C/O[C@@]2(C)Oc3c(C)c(O)c4c(O)c(cc(O)c4c3C2=O)NC(=O)/C(C)=C\C=C\C(C)[C@H](O)[C@@H](C)[C@@H](O)[C@@H](C)[C@H](OC(C)=O)[C@@H]1C` (stereo not given in full) is 1.34%; for `CC(C)Oc1ccc(Cc2ccc(NC3=NCCN3)cc2)cc1` it is 18.9%; for `COc1ccc2[nH]c(C(=O)c3ccccc3)cc2c1` it is 73.2%.
`N#C/C(=C\c1ccc(O)c(O)c1)C(N)=O`: the inhibition was 18.8%.
Turning to `CC(=O)Nc1ccc(C(=O)Nc2ccccc2N)cc1`, the inhibition was 0.93%.
In the case of `C#Cc1cccc(Nc2ncnc3cc(OCCOC)c(OCCOC)cc23)c1`, the inhibition turned out to be 1.06%.
As for `O=C(CCCCCCNC(=O)c1cnc(N(c2ccccc2)c2ccccc2)nc1)NO`, the inhibition stood at 97.5%.
Under `N#Cc1cccc(-c2c[nH]c3ncnc(N4CCOCC4)c23)c1` stands -3.83%; under `CC(=O)N[C@H]1[C@H]([C@H](O)[C@H](O)CO)O[C@](O)(C(=O)O)C[C@@H]1O`, -7.16%.
With `O=S(=O)(O)CC(S)CS` (stereo not given), the inhibition turned out to be 2.52%.
As for `Oc1cccc(O)c1`, the inhibition is 5.02%.
Under `O=C(O)CC/C=C\C[C@@H]1CO[C@H](c2ccccc2Cl)O[C@@H]1c1ccccc1O` stands 11.4%.
With `CCCC[C@@H](NC(=O)[C@@H](Cc1cn(C(=O)OC)c2ccccc12)NC(=O)[C@H](CC(C)(C)C)NC(=O)N1[C@H](C)CCC[C@@H]1C)C(=O)O`, the inhibition was found to be -9.33%.
Turning to `Cc1sc(C)c(C(=O)NC2(c3ccc(C(=O)O)cc3)CC2)c1Cc1ccc(C(F)(F)F)cc1`, the inhibition was 3.37%.
Regarding `O=C1Nc2ccccc2C2=NC(CN3CCN(c4ccccc4)CC3)CN12` (stereo not given), the inhibition came out at -3.43%.
Under `Cc1ccc(-c2ccc(C)cn2)nc1` stands 70.4%; under `C#C[C@]1(OC(C)=O)CC[C@H]2[C@@H]3CCC4=C/C(=N/O)CC[C@@H]4[C@H]3CC[C@@]21CC`, 5.83%; under `O=C(NC1CCN(CCc2c[nH]c3ccccc23)CC1)c1ccccc1`, 22.6%.
The figure for `CSc1cc2c(cc1C(F)(F)F)N(C(=O)Nc1cccnc1)CC2` is 1.32%; for `O=c1cc(-c2ccccc2)oc2cc(O)cc(O)c12` it is 72.7%; for `COc1cc(C(=O)NC2CCCNC2)cc(OC)c1OC` (stereo not given) it is -2.46%.
On to `c1ccc(NCc2ccc(CNc3ccccn3)cc2)nc1`, for which the inhibition was determined as 91.6%.
With `CCS(=O)(=O)c1ccc2oc(-c3ccc4ccccc4c3)nc2c1`, the inhibition is 37.2%.
Under `O=C(Nc1ccccc1)c1cc([N+](=O)[O-])ccc1Cl` stands -4.52%; under `CC(C)C[C@H](NC(=O)OCC1c2ccccc2-c2ccccc21)C(=O)O`, -7.02%; under `O=C(c1ccccc1)c1ccc2n1CCC2C(=O)O` (stereo not given), 75.8%.
Under `OC[C@H]1NCC[C@@H](O)[C@@H]1O` stands -1.49%; under `O=C(O)c1cc2ccccc2s1`, -8.12%; under `N#C/C(=C\c1cn(-c2ccccc2)c2ccccc12)C(=O)O`, -2.69%.
As to `N=C(N)NCCC[C@H](N)C(=O)NCC(=O)N[C@@H](CC(=O)O)C(=O)N[C@@H](CO)C(=O)O`, the inhibition was 5.37%.
Regarding `COc1ccc(O)cc1`, the inhibition was 1.74%.
As to `COc1ccc(-c2coc3cc(O)cc(O)c3c2=O)cc1`, the inhibition came out at 63.1%.
The figure for `CNC(=O)c1c(C)oc2cc(Oc3ncnc4cc(OC)c(OC)cc34)ccc12` is 14.7%.
Consider `Cc1ccc(S(=O)(=O)OCC(=O)Nc2ccc(C(=O)O)c(O)c2)cc1`, for which the inhibition was -5.6%.
On to `CNC(=O)c1cc2c(cn1)[nH]c1ccccc12`, for which the inhibition is 15.7%.
The figure for `CC(C(=O)O)c1cccc(C(=O)c2ccccc2)c1` (stereo not given) is 4.07%.
